Experimental data taken from PubChem BioAssay (NCI).
About 83,000 compounds went through this panel and 20% of them were active in at least one assay; those are over-represented in the sample as a whole.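 Compound tested at a single concentration for 48 hours in 96-well plates; a percent growth value below 10 was scored as active.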 Values without a mark were called inactive. The source made the active and inactive calls.

The molecules below were run on NCI-H522 lung (assay: NCI-60 one-dose screen, 48 h (100 = growth as untreated, 0 = no growth, -100 = all killed)). Conditions: 10 µM unless noted.
Protocol: Growth inhibition of the NCI-H522 human Non-Small Cell Lung tumor cell line is measured as a screen for anti-cancer activity. Cells are grown in 96 well plates and exposed to the test compound for 48 hours. Compounds are tested at a single concentration, which is 10^-5 M for most compounds. The reported endpoint is percent growth (GI% or GIPRCNT), where numbers from 0 - 100% represent growth inhibition, and numbers from -100% - 0 represent cell death. For example, a value of 40 represents 60% growth inhibition. A value of 0 means no net growth occurred over the course of the experiment. A value of -40 indicates 40% of cells at the beginning of the experiment died by the end of the experiment. A value of -100 means all cells are dead at the end of the experiment.
NCI-60 Human Tumor Cell Lines Screen was performed using the standard one-dose NCI protocol, which is described in more detail at https://dtp.cancer.gov/discovery_development/nci-60/default.htm.
Compounds with GIPRCNT values below 10 were considered active. Activity score was based on GIPRCNT using the following formula: […]
Score is 0 for GIPRCNT values of 100 or above, 50 for GIPRCNT values of 0, and 100 for GIPRCNT values of -100.
In the case of `Cn1cc(-c2nc(N)nnc2-c2c[nH]c3ccc(F)cc23)c2cc(Br)cnc21`, the growth is reported as -52.3% (active).
With `COc1cccc(-c2nc(Nc3ccc(S(N)(=O)=O)cc3)c3ccccc3n2)c1` the growth was 23.9%.
For `CSc1ccc(NC(=O)c2ccc3nn(/C(C#N)=C/c4ccccn4)nc3c2)cc1`, the growth was -84.6% (active).
`Cn1cc(-c2cc(N)n3nc(-c4c[nH]c5ccccc45)cc3n2)c2cccnc21` showed a growth of 31.3%.
With `COc1ccc(C(=O)/C=C/c2cccc3ccccc23)cc1S(N)(=O)=O` the growth was -67% (active).
In the case of `C#C[C@]1(O)CC[C@H]2[C@@H]3CC=C4c5sc(-c6ccc(O)c(O)c6)nc5CC[C@]4(C)[C@H]3CC[C@@]21C`, the growth is reported as -77.1% (active).
Molecule `OCC1(CCCc2ccccc2)CCCN(c2nccc3ccccc23)C1` (stereo not given) has a growth of 22.9%.
In the case of `COc1ccc(C(=O)Nc2n[nH]c(Nc3ccccc3)c2C#N)cc1`, the growth is reported as 104%.
In the case of `C=C1CCC2C3(C)COC(c4ccco4)OC3CCC2(C)C1CC(Sc1ccccc1)C1=CCOC1=O` (stereo not given), the growth is reported as 7.02% (active).
Molecule `N#Cc1c(-c2ccccc2Cl)cc(-c2ccc3ccccc3c2)[nH]c1=O` has a growth of 85%.
For `CSc1ccc(C(=O)Nc2ccc3nnn(/C(C#N)=C/c4ccccn4)c3c2)cc1`, the growth was -84.6% (active).
For `COc1cc2oc(-c3cccc(NC(=O)[C@H](Cc4ccccc4)NC(=O)OC(C)(C)C)c3)cc(=O)c2c(OC)c1OC`, the growth was 30.3%.
Molecule `CN(C)c1ccnc(NCCCSC(c2ccccc2)(c2ccccc2)c2ccccc2)c1` has a growth of 41.1%.
With `Cc1ccc(-c2nc(C#N)c(S(=O)(=O)N3CCN(S(=O)(=O)c4ccccc4)CC3)o2)cc1` the growth was -87.8% (active).
With `COc1ccccc1C(=O)NN1C(=O)/C(=C/C2=Cc3ccccc3OC2)SC1=S` the growth was 97.9%.
`CC1(C)CC[C@]2(C(=O)Nc3ccc(F)cc3)CC[C@]3(C)C(=CCC4[C@@]5(C)C[C@@H](O)[C@H](O)[C@@](C)(CO)C5CC[C@]43C)C2C1` (stereo not given in full) gave a growth of 32.8%.
With `COc1cc(-c2cc(-c3cccc(OCC(=O)O)c3)[nH]c(=O)c2C#N)cc(OC)c1OC` the growth was 104%.
`COc1cc(/C=C2\C(=N)N=C(SCc3nc4ccccc4[nH]3)NC2=O)ccc1O` showed a growth of 99.2%.
In the case of `C#CCOc1cc(N(CC)CC)ccc1C(C(=O)NC(C)(C)C)N(C(=O)C1CCc2cc(F)ccc2O1)c1cc(C)cc(C)c1` (stereo not given), the growth is reported as 19.6%.
With `Cc1ccc(NC(=O)CN2CCN(c3ncnc4c3cnn4-c3ccccc3)CC2)cc1` the growth was -41.1% (active).
`COc1ccc(C2CC(c3ccc(S(=O)(=O)NCCNc4nc(Nc5ccc(F)cc5)nc(N(C)C)n4)cc3)=Nc3c(N)nc(N)nc3N2)cc1` (stereo not given) showed a growth of 89.4%.
In the case of `CC(C)Sc1nc(NCCc2c[nH]c3ccccc23)c(C#N)c(-c2ccc(F)cc2)n1`, the growth is reported as 39.8%.
`COc1cc(CNC(=O)/C=C/c2ccc3c(c2)OCO3)ccc1OCc1cn(-c2cccc(C(F)(F)F)c2)nn1` was tested, and the growth was 27%.
`CC12CC[C@@H]3[C@]4(C)COC(c5cn[nH]c5-c5cccc(Cl)c5)O[C@@H]4CC[C@@]3(C)[C@@H]1CC(C1=CCOC1=O)O2` (stereo not given in full) showed a growth of 26.8%.
`Cn1cc(NC(=O)c2cc(NC(=O)c3ccc(C#Cc4ccccc4)cc3)cn2C)cc1C(=O)NCCCN1CCOCC1` was tested, and the growth was -52.2% (active).
In the case of `COc1ccc([C@H](C)Nc2nc(Cl)nc3ccccc23)cc1`, the growth is reported as -0.556% (active).
In the case of `N#Cc1ccc(/C=N/NC(=O)c2[nH]c3ccc(Br)cc3c2-c2ccccc2)o1`, the growth is reported as -36.4% (active).
With `CN(C)c1nc(NCCNS(=O)(=O)c2ccc(C(=O)/C=C/c3ccc(C(F)(F)F)cc3)cc2)nc(Nc2ccc(F)cc2)n1` the growth was -79.7% (active).
Molecule `CCCS(=O)(=O)N1CCCC(C(=O)Nc2nc3ccc(NC(=O)c4ccc(F)c(OC)c4F)cc3s2)C1` (stereo not given) has a growth of 39.9%.
`O=C1C(=Nc2ccc(F)c(Cl)c2)c2cccc3cccc1c23` gave a growth of 104%.
For `CCN1C(=O)N(CC)C2NNC(Sc3c(C(=O)O)c4ccccc4n(C4CCCC4)c3=O)=NC21` (stereo not given), the growth was -23.1% (active).
`COc1ccc(-c2nnc3ccc(N/N=C/c4ccc(O)cc4)nn23)cc1` showed a growth of 46.7%.
With `Cc1nc(Nc2ccccn2)sc1C(=O)CC(SCC(=O)Nc1ccc(Cl)cc1)c1ccccc1F` (stereo not given) the growth was -12.8% (active).
Molecule `COc1cccc(/C=C/c2nc3ccccc3c(=O)n2CC(=O)Nc2ccc(Cl)cc2)c1` has a growth of 97.2%.
`COc1ccc(-c2c(Nn3cnnn3)no[n+]2[O-])cc1` was tested, and the growth was -14.3% (active).
In the case of `C=C1CCC2C3(C)COC(c4ccccc4F)OC3CCC2(C)C1CC(O)C1=CCOC1=O` (stereo not given), the growth is reported as -50.3% (active).
For `O=c1oc2ccccc2cc1-c1csc(N2N=C(c3ccccc3)CC2c2ccc(N3CCOCC3)cc2)n1` (stereo not given), the growth was 101%.
`N#Cc1c(-c2cccnc2)cc(-c2ccc3ccccc3c2)[nH]c1=O` showed a growth of 66.2%.
With `CC1[C@H]2[C@H](C[C@H]3[C@@H]4CC=C5c6sc(Nc7ccccc7F)nc6CC[C@]5(C)[C@H]4CC[C@@]32C)O[C@]12CC[C@@H](C)CO2` (stereo not given in full) the growth was -66.5% (active).
In the case of `CCOP(=O)(OCCCl)c1nc(-c2ccc(C)cc2)oc1NCc1ccccc1` (stereo not given), the growth is reported as 69.1%.
